Values joined by “and” are separate entries in the source; they are usually repeats but may differ in a detail not shown here. Equal entries are not always repeated. Active and inactive are the calls of the source. Where a call stands in place of a potency, no number is given. The call rests on the fitted dose curve; in most records, active means well fitted curve in the direction sought with a large enough effect in the repeat runs; inconclusive means weak or mixed curves; inactive means flat fitted curve, though single readings scatter.
Assay: qHTS assay to test for compound auto fluorescence at 590 nm (red) in HEK293 cells (AID 720679)
Settings: red autofluorescence 540/590 nm; series mostly up to 91.3 µM; fluorescence, % of fluorescent control: at the top concentration
From the text: National Center for Advancing Translational Sciences [NCATS]
NIH Chemical Genomics Center [NCGC]
U.S. Environmental Protection Agency [EPA]
National Institutes of Environmental Health Sciences [NIEHS]
National Toxicology Program [NTP]
U.S. Food and Drug Administration [FDA]
Compound auto fluorescence often interferes with screening of the compound library against various biological targets and signaling pathways. Some of these compounds may have fluorophoric properties. Such properties may interfere with the assay outputs resulting in false positives and/or negatives. To decrease such complications and ensure the compound activities are relevant in terms of biological response, the Tox21 10K compound library was screened for auto fluorescence.
From the fluorophores used as reporter signals in our screening assays, the auto fluorescence equivalencies of compounds against three fluorophores have been evaluated: Triamterene, Fluorescein and Rose Bengal sodium for blue, green and red fluorescence, respectively. The fluorescence intensities were measured using Excitation/Emission wavelengths at 405/460nm, 485/535nm and 540/590nm for blue, green and red labels, respectively. This assay includes the red fluorescence data.
Tox21 Assay Protocol Summary:
2,000 HEK293 cells in 5 uL of culture medium containing 10% dialyzed FBS per well were dispensed into black wall/clear bottom 1536-well plates using a Multidrop Combi Dispenser (Thermo Scientific). The assay plates were incubated for 4-5 hr at 37C to allow cell attachment to the well bottom, followed by the transfer of 23 nL compound or DMSO vehicle by a pintool work station (Kalypsys, San Diego, CA). After the assay plates were incubated overnight at 37C and 5% CO2, fluorescence intensities in the assay plates were measured by an Envision (PerkinElmer, Shelton, CT) plate reader using three labels for measuring blue, green and red fluorescence at […] 460, 535 and 590nm respectively.
Potency means the concentration at half of the fitted maximal effect; tags describe the fitted curve by direction and shape or compound fluorescence and quenching.

For Nc1ccc([N+](=O)[O-])cc1O, which “fluorescence, % of fluorescent control” value is on record?
The value was -0.471% (inactive).

With CCN(CC)C(=O)c1cccc(C)c1 as the compound, how does the Potency read?
The Potency was “inactive”.

Which Potency does the source give for Nc1c2c(nc3ccccc13)CCCC2 here?
Its Potency is “inactive”.

For CCCCOC(=O)c1ccc(O)cc1, which Potency is on record?
Its Potency is “inactive”.

With CC(=O)CC(c1ccccc1)c1c(O)c2ccccc2oc1=O (stereo not given) as the compound, how does the Potency read?
Its Potency is “inactive”.

For O=C1OC2(c3ccccc31)c1cc(Br)c(O)c(Br)c1Oc1c2cc(Br)c(O)c1Br, which Potency is on record?
The Potency was 5.01 µM [fluorescent] (active) and 4.47 µM [fluorescent] (active) and 3.55 µM [fluorescent] (active).

For Cc1cc(C)nc(NS(=O)(=O)c2ccc(N)cc2)n1, which Potency is on record?
The Potency was “inactive”.

With O=C(O)c1ccccc1 as the compound, how does the Potency read?
Its Potency is “inactive”.

With Cc1ncc([N+](=O)[O-])n1C as the compound, how does the Potency read?
Its Potency is “inactive”.

With CC12CCC(CC1)C(C)(C)O2 as the compound, how does the Potency read?
Its Potency is “inactive”.

With O=C1NC(=O)C(c2ccccc2)(c2ccccc2)N1 as the compound, how does the Potency read?
The Potency was “inactive”.

For C[C@](N)(Cc1ccc(O)c(O)c1)C(=O)O, which Potency is on record?
The Potency was “inactive”.

For NS(=O)(=O)O, which Potency is on record?
Its Potency is “inactive”.

Which “fluorescence, % of fluorescent control” value does the source give for O=C(Nc1ncc([N+](=O)[O-])s1)c1cccs1 here?
Its value is 0.189% [at 46 µM] (inactive).

With O=c1[nH]cc(F)c(=O)[nH]1 as the compound, how does the Potency read?
The Potency was “inactive”.

Which “fluorescence, % of fluorescent control” value does the source give for O=CC(=O)c1ccccc1 here?
Its value is 0.115% (inactive).

For O=S1(=O)OC(c2ccc(O)cc2)(c2ccc(O)cc2)c2ccccc21, which Potency is on record?
The Potency was “inactive”.

For O=C1c2c(O)cccc2Cc2cccc(O)c21, which Potency is on record?
The Potency was “inactive”.

With Oc1ccccc1 as the compound, how does the Potency read?
Its Potency is “inactive”.

For F[B-](F)(F)F, which Potency is on record?
The Potency was “inactive”.

With NS(=O)(=O)c1cc2c(cc1Cl)NCNS2(=O)=O as the compound, how does the Potency read?
Its Potency is “inactive”.

For COc1ccc2c(c1)c(CC(=O)O)c(C)n2C(=O)c1ccc(Cl)cc1, which Potency is on record?
Its Potency is “inactive”.

For Nc1c(N=Nc2ccc(-c3ccc(N=Nc4cc(S(=O)(=O)O)c5ccccc5c4N)cc3)cc2)cc(S(=O)(=O)O)c2ccccc12, which Potency is on record?
The Potency was “inactive”.

Which Potency does the source give for CC(=O)Nc1c(I)c(NC(C)=O)c(I)c(C(=O)O)c1I here?
The Potency was “inactive”.

With CCCc1cc(=O)[nH]c(=S)[nH]1 as the compound, how does the Potency read?
The Potency was “inactive”.

For OC[C@H]1O[C@H](O[C@]2(CCl)O[C@H](CCl)[C@@H](O)[C@@H]2O)[C@H](O)[C@@H](O)[C@H]1Cl, which Potency is on record?
The Potency was “inactive”.

With NC(CO)(CO)CO as the compound, how does the Potency read?
Its Potency is “inactive”.

With O=C(O)CC(O)C(=O)O (stereo not given) as the compound, how does the Potency read?
Its Potency is “inactive”.

For O=c1[nH]cnc2c1ncn2[C@H]1CC[C@@H](CO)O1, which Potency is on record?
The Potency was “inactive”.

Which Potency does the source give for Cc1cccc(C)c1 here?
Its Potency is “inactive”.

With CCOc1ccc(NC(C)=O)cc1 as the compound, how does the Potency read?
The Potency was “inactive”.

Which Potency does the source give for CCOC(N)=O here?
The Potency was “inactive”.

With CN(C)C(=S)SC(=S)N(C)C as the compound, how does the Potency read?
Its Potency is “inactive”.

Which Potency does the source give for CC(C)c1c(C(=O)Nc2ccccc2)c(-c2ccccc2)c(-c2ccc(F)cc2)n1CC[C@@H](O)C[C@@H](O)CC(=O)O here?
The Potency was “inactive”.

Which Potency does the source give for CC(=O)CCC(=O)O here?
Its Potency is “inactive”.

Which Potency does the source give for CCCCC1(COC(=O)CCC(=O)O)C(=O)N(c2ccccc2)N(c2ccccc2)C1=O here?
Its Potency is “inactive”.

Which Potency does the source give for Nc1ccc(S(N)(=O)=O)cc1 here?
Its Potency is “inactive”.

For NC(=O)n1c(O)c(C(=O)c2cccs2)c2cc(Cl)ccc21, which “fluorescence, % of fluorescent control” value is on record?
The value was -0.0456% [at 46 µM] (inactive).

For CCCCCCCC(=O)OCC(COC(=O)CCCCCCC)OC(=O)CCCCCCC, which Potency is on record?
The Potency was “inactive”.

For CN(C)CCOC(c1ccccc1)c1ccccc1, which Potency is on record?
The Potency was “inactive”.

From PubChem BioAssay (Tox21)
